{
  "source": "PubChem BioAssay (NCI)",
  "note": "The panel holds about 83,000 compounds, 20% with a hit somewhere; the sample as a whole holds those more often.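 96-well plates, one dose, 48 hours. Percent growth reported; active if below 10.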 A number with no mark means an inactive call. The source made the active and inactive calls.",
  "data": [
    {"tested_on": "MDA-MB-468 breast", "experiment": "NCI-60 one-dose screen, 48 h (100 = growth as untreated, 0 = no growth, -100 = all killed)", "details": "10 µM unless noted", "values": [
      {"compound": "CCCCCCCCCCCCNC(=S)N/N=C/c1ccc(Cl)c(Cl)c1", "growth": "104%"},
      {"compound": "CCSc1nc(Nc2ccc(S(=O)(=O)Nc3ccon3)cc2)c(C#N)c(-c2cccc(Br)c2)n1", "growth": "85.1%"},
      {"compound": "O=C(CCl)n1nnnc1Cc1ccccc1", "growth": "101%"},
      {"compound": "CSc1nc(N)c(NS(=O)(=O)c2ccc(C(C)=O)cc2)c(=O)[nH]1", "growth": "97%"},
      {"compound": "COc1ccc(/C=C/C(=O)c2cc3c(N)c(C(=O)Nc4ccccc4)sc3nc2C)cc1", "growth": "15.3%"},
      {"compound": "CN(C)c1ccc(/C=C/c2c(F)cccc2F)cc1", "growth": "81.3%"},
      {"compound": "COc1ccc(S(=O)(=O)n2cc(C=O)c3ccccc32)c(OC)c1", "growth": "84.7%"},
      {"compound": "Cc1n(Cc2ccc3ccccc3n2)cc[n+]1Cc1ccc2ccccc2c1", "growth": "-23.5% (active)"},
      {"compound": "O=C(NCc1ccccc1O)c1cccc2ccccc12", "growth": "84.9%"},
      {"compound": "COc1ccc(-n2c(C)cc(-c3ccccc3)c2C)cc1", "growth": "-6.9% (active)"},
      {"compound": "C[C@H]1[C@H](C)CC[C@]2(COC(=O)CCC(=O)O)CC[C@]3(C)C(=CC[C@@H]4[C@@]5(C)CCCNC(C)(C)[C@@H]5CC[C@]43C)[C@H]12", "growth": "69% [100 µM]"},
      {"compound": "CC(=O)Oc1c2c(nc3c1c1ccccc1n3Cc1ccccc1)-c1ccccc1C2", "growth": "92.2%"},
      {"compound": "C=C(C)[C@@H]1CC[C@]2(C)[C@H](CC(=O)N[C@H]3[C@@H]4C[C@](C)(C(=O)OC)CC[C@]4(C)CC[C@]32C)[C@@]1(C)CCC#N", "growth": "83.3%"},
      {"compound": "O=C(O)c1ccc(Nc2ncc3c(n2)-c2ccc(Cl)cc2C(c2c(F)cccc2F)=NC3)cc1", "growth": "35%"},
      {"compound": "CC1(C)C(=O)CC[C@]2(C)[C@H]3C(=O)C=C4[C@@H]5C[C@@](C)(C(=O)NCCNCCN)CC[C@]5(C)CC[C@@]4(C)[C@]3(C)CC[C@@H]12", "growth": "114%"},
      {"compound": "CN(C)c1ccc(Nc2c3ccccc3nc3ccccc23)cc1", "growth": "-27.5% (active)"},
      {"compound": "COC1=C(OC)C(=O)C(OC)=C(OC)C1=O", "growth": "33.4%"},
      {"compound": "COc1ccc(Nc2ncccc2/C=C/C(=O)c2cc(OC)c(OC)c(OC)c2)cc1", "growth": "-62.1% (active)"},
      {"compound": "COc1cc(/C=C/C(=O)c2ccc(N3CCN(C)CC3)cc2)ccc1F", "growth": "35%"},
      {"compound": "Clc1ccc2c(OCCCN3CCOCC3)c3oc4ccccc4c3nc2c1", "growth": "21.1%"},
      {"compound": "NC(CSSCC(N)C(=O)O)C(=O)O", "note": "(stereo not given)", "growth": "-17% (active)"},
      {"compound": "O=C1/C(=C/c2cccc([N+](=O)[O-])c2)COc2ccc(O)c(O)c21", "growth": "-47.8% (active)"},
      {"compound": "O=C(O)/C(=C\\c1ccc(Cl)cc1)c1ccc(Cl)cc1", "growth": "78.9%"},
      {"compound": "NNC(=O)c1ccccc1N", "growth": "94.8%"},
      {"compound": "COc1ccc(-c2cc(-c3ccccc3)nc(SCCCCCCC(=O)NO)n2)cc1", "growth": "64.1%"},
      {"compound": "O=C1c2ccc3c4c(ccc(c24)C(=O)N1CCCNCc1ccccc1Cl)C(=O)N(CCCNCc1ccccc1Cl)C3=O", "growth": "-89% (active)"},
      {"compound": "N#Cc1c(-c2cccs2)c(C#N)c(=O)n(Cc2nc3ccccc3[nH]2)c1N", "growth": "88.5%"},
      {"compound": "COc1cc(CC(=O)n2ncc3ccc(N)cc32)cc(OC)c1OC", "growth": "94.8%"},
      {"compound": "COc1ccc(-c2nc3sc(-c4ccc(OC)cc4)c(-c4ccc(OC)cc4)n3c2/C=C/c2ccc(C(C)C)cc2)cc1", "growth": "98.9%"},
      {"compound": "CCOC(=O)c1cc2c(n1Cc1cccc(OC)c1)-c1oncc1CC2", "growth": "-2.28% (active)"},
      {"compound": "COc1cc(C(=O)O)c(O)c(C(C)(C)C)c1", "growth": "100%"},
      {"compound": "OCCOSCCO", "growth": "98.2%"},
      {"compound": "Cn1cc(-c2nc(-c3c[nH]c4ncccc34)cs2)c2cc(Cl)ccc21", "growth": "-3.54% (active)"},
      {"compound": "COc1ccc2c3c(c(OCCCN(C)C)nc2c1)-c1ccc(Cl)cc1C3=O", "growth": "43.5%"},
      {"compound": "NC(N)=NS(=O)(=O)c1ccc(NC2=C(I)C(=O)c3ncccc3C2=O)cc1", "growth": "94.1%"},
      {"compound": "COc1ccc2cc3[n+](cc2c1OC)CCc1cc2c(cc1-3)OCO2", "growth": "1.68% (active)"},
      {"compound": "Oc1ccc(CCCCCCc2ccc(O)cc2)cc1", "growth": "99.5%"},
      {"compound": "N#CCCN=Nc1c(O)[nH]c2ccc(F)cc12", "growth": "98.9%"},
      {"compound": "CCOC(CNCc1cc(C)c2[nH]c3ccccc3c2c1C)OCC", "growth": "67.6%"},
      {"compound": "O=C(c1ccccc1)c1ccc(O)c2ncccc12", "growth": "25.6%"}
    ]}
  ]
}
